# Assay results from the supplement of paper PMC7156485.
# ± gives the standard deviation of the averaged measurements.
# System: TDF
# Assay: cell number relative to DMSO (% of DMSO); higher = more cells (less growth inhibition / toxicity)
# Conditions: concentration: 10 µM; 24 h
# In short: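 Six fields per well were imaged at ×10 after the cells were fixed in 3.7% formaldehyde and stained with a rabbit anti-H1.0 antibody, an AlexaFluor 647 secondary and DAPI. The HCC1569 and TDF cells had been plated at 800 per well in 384-well plates (RPMI, 10% FBS) and treated in triplicate with compounds at 10 µM for 24 h at 37 °C. The values are the median of replicates of H1.0 nuclear intensity or cell number, as percent of the plate control. Smoothing for positional effects was applied to HCC1569 data.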
# 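Note: TDF denotes transformed human dermal fibroblasts of mesenchymal origin.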
row,SMILES,cell number
1,CS(=O)c1ccc(-c2nc(-c3ccc(F)cc3)c(-c3ccncc3)[nH]2)cc1.Cl (stereo not given),99.5
2,CN(C)c1nc(N(C)C)nc(N(C)C)n1 [Altretamine],108.4 ± 0.31
3,CCCN(CCC)CC1CCCCN1CCNC(=O)N1c2ccccc2C(=O)Nc2cccnc21 (stereo not given),112
4,C=CCc1ccc(O)c(OC)c1 [Eugenol],114
5,CC(=O)OCC1=C(C(=O)[O-])N2C(=O)C(NC(=O)CSc3ccncc3)C2SC1.[Na+] (stereo not given) [Cephapirin sodium],103
6,CCn1nc(C(=O)O)c(=O)c2cc3c(cc21)OCO3 [Cinoxacin],105
7,COc1cc2c(cc1OC)CC(=O)N(CCCN(C)C[C@H]1Cc3cc(OC)c(OC)cc31)CC2.Cl,102
8,CC1CCC2(C(=O)O)CCC3(C)C(=CCC4C5(C)CCC(O)C(C)(C)C5CCC43C)C2C1C (stereo not given) [Ursolic acid],101
9,CS(=O)(=O)CCNCc1nc(-c2ccc3ncnc(Nc4ccc(OCc5cccc(F)c5)c(Cl)c4)c3c2)cs1.Cl.Cl,99.7
10,CCN(Cc1ccncc1)C(=O)C(CO)c1ccccc1 (stereo not given) [Tropicamide],105 ± 8.1
11,O=C1C=C(CO)OCC1=O [5-hydroxy-2-(hydroxymethyl)-4H-pyran-4-one],94.6
12,CC(=O)OCC(=O)C1(O)CCC2C3CCC4=CC(=O)CCC4(C)C3C(O)CC21C (stereo not given) [Hydrocortisone 21-acetate],104
13,Cl.NCc1c[nH]c(=S)n1[C@H]1CCc2c(F)cc(F)cc2C1,110
14,COc1cc2ncnc(Nc3ccc(Cl)cc3Cl)c2cc1OC [Ste11 MAPKKK Activation Inhibitor],97.5
15,Nc1ccc(-c2cccc3c(=O)cc(N4CCOCC4)oc23)cc1,99.3
16,NC(N)=NCc1cccc(I)c1 [N-(3-iodobenzyl)guanidine],97.3
17,CC1(NCC(O)COc2cccc3[nH]ccc23)CCC(C(C)(C)NC(=O)CBr)CC1 (stereo not given) [Pindobind-5HT1A],10.4
18,CC12CCC(=O)C=C1C=CC1C2CCC2(C)C1CCC21CCC(=O)O1 (stereo not given) [Canrenone],103
19,O=C(c1ccc2c(c1)OCCO2)N1CCCCC1,92.2
20,COc1ccc(C=Cc2cc(OC)cc(=O)o2)cc1 [Yangonin],80.2

row,SMILES,cell number
1,CCCCCC(O)CC=C1C(=O)C=CC1CC=CCCCC(=O)O (stereo not given) [D12-Prostaglandin J2],96.8
2,CC(=O)O.NC(=NCCCC(N)C(=O)O)NO [NG-Hydroxy-L-arginine acetate],107
3,CNC(=O)c1ccccc1Sc1ccc2c(C=Cc3ccccn3)n[nH]c2c1 [Axitinib],46.4
4,OCC1OC(n2cnc3c(NC4CCCC4)ncnc32)C(O)C1O (stereo not given) [N6-Cyclopentyladenosine],104
5,O=C1NC(=O)c2c1c(-c1ccccc1)cc1[nH]c3ccc(O)cc3c21,51.1
6,COc1cccc(/C=N/CC/N=C/c2cccc(OC)c2[O-])c1[O-].[Cl-].[Mn+2],98.1
7,CCOC(=O)Oc1c(OC)cc(C(=O)OC2CC3CN4CCc5c([nH]c6cc(OC)ccc56)C4CC3C(C(=O)OC)C2OC)cc1OC (stereo not given) [Syrosingopine],104
8,NC(=S)NCCCC(N)C(=O)O (stereo not given) [Thiocitrulline],112
9,"O.Oc1cc(O)c2c(c1)OC(c1ccc(O)c(O)c1)C(O)C2 (single isomer, unassigned; (+)) [(+)-Catechin Hydrate]",110
10,O=c1ccc2ccc(O)c(O)c2o1 [Daphnetin],87.6
11,"CCN1CCCC1CNC(=O)c1cc(S(N)(=O)=O)ccc1OC (single isomer, unassigned; (-)) [(-)-Sulpiride]",101
12,CC(=O)Oc1ccc(C(c2ccc(OC(C)=O)cc2)c2ccccn2)cc1 [Bisacodyl],102
13,CC(C)C(=O)Nc1ncc(-c2cc(C(F)F)nn2-c2c(Cl)cccc2Cl)s1,69.8
14,Cc1ccccc1C(=O)c1ccc(Nc2ccc(Br)cc2N)cc1Cl,107
15,O=C([O-])c1cc(=O)c2c(OCC(O)COc3cccc4oc(C(=O)[O-])cc(=O)c34)cccc2o1.[Na+].[Na+] [Disodium Cromoglycate],98.3
16,CC(C)=CCCC(C)=CCCC(C)=CCCC(C)=CCCC(C)=CCCC(C)=CCCC(C)=CCCC(C)=CCCC(C)=CCO [Solanesol],97.8
17,O=C1NC(=O)C(=Cc2cccc(C(F)(F)F)c2)S1 [PIM1/2 Kinase Inhibitor V],103
18,CC1OC(n2cc(F)c(=O)[nH]c2=O)C(O)C1O (stereo not given) [Doxifluridine],107
19,CCCCN1CCCC[C@H]1C(=O)Nc1c(C)cccc1C.Cl,107
20,Cl.O.O=C(O)CN(CCN(CC(=O)O)Cc1ccccc1O)Cc1ccccc1O,98.8
